Measured values published in the supplement of paper PMC8269313.

Test system: 4T1
Test: % inhibition of 4T1 cell number vs DMSO control; higher = stronger growth inhibition
Conditions: 1 µM, 3 days
Outline: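 In 96-well imaging plates whose edge wells went unused, 3000 4T1-H2B-GFP mouse breast cancer cells per well were seeded in 2% FBS medium onto plastic, denuded lung matrix, mCAF1 fibroblast-derived matrix, Matrigel (15 μg/mL) or 0.2% gelatin. Sixteen hours on, kinase inhibitors went in at 1 μM final for 3 days before formalin fixation, DAPI staining and imaging on an INCell Analyzer 2200. Counting of GFP-positive nuclei gave cell numbers, from which percent inhibition relative to control was derived.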

[1] = substrate: lung fibroblast-derived matrix
[2] = substrate: mCAF1 fibroblast-derived matrix

Row | Compound | % inhibition of 4T1 cell number (substrate: Matrigel) | % inhibition of 4T1 cell number (substrate: gelatin) | % inhibition of 4T1 cell number [1] | % inhibition of 4T1 cell number [2] | % inhibition of 4T1 cell number (substrate: plastic)
1 | CC[C@H](CO)Nc1nc(NCc2ccccc2O)c2ncn(C(C)C)c2n1 [Olomoucine II] | 13.3% | 23.4% | 19.8% | 13.3% | 23.7%
2 | CNc1cc2c(Nc3cccc(Br)c3)ncnc2cn1 | -6.51% | -93.8% | 25.4% | 6.09% | -25.5%
3 | CN(C)CCCn1cc(C2=C(c3c[nH]c4ccccc34)C(=O)NC2=O)c2ccccc21 [Bisindolylmaleimide I] | 46.6% | 41.5% | -13.3% | 13.1% | 57.2%
4 | Cc1ncc2ccccc2c1C#N [4-Cyano-3-methylisoquinoline] | 48.6% | 52.6% | -13.2% | -46.1% | 56.8%
5 | O=C1Cc2c([nH]c3ccc(Br)cc23)-c2ccccc2N1 [Kenpaullone] | -24.2% | -0.528% | 23.3% | 25.6% | -48.1%
6 | COc1cc(Nc2ncc3ccn(-c4cccc(CCC#N)c4)c3n2)cc(OC)c1OC [Keratinocyte Differentiation Inducer] | 91.6% | 89% | 93.7% | 97.6% | 94.4%
7 | O=C1NC(=O)C(c2c[nH]c3ccccc23)=C1c1c[nH]c2ccccc12 [Bisindolylmaleimide IV] | 24.5% | -65.7% | 47.8% | 17.1% | -20.6%
8 | COc1ccc(-c2cnc3c(-c4ccsc4)cnn3c2)cc1 [VEGF Receptor 2 Kinase Inhibitor IV] | 8.54% | 30.6% | -18.1% | 5.85% | -14.5%
9 | COc1ccc2c(c1)c(C1=C(c3c[nH]c4ccccc34)C(=O)NC1=O)cn2CCCN(C)C | -19.1% | -76.7% | -27.2% | 11.8% | -63.4%
10 | COc1cc2ncc(-c3ccccc3)nc2cc1OC | 20.6% | 47% | -16.1% | 27.8% | 39.5%
11 | O=C(Nc1ccc(-c2cn[nH]c2)cc1)C1COc2ccccc2O1 (stereo not given) [Rho Kinase Inhibitor V] | -9.35% | 14.6% | -8.88% | 7.12% | -3.09%
12 | COc1ccc(CNC(=O)Nc2ncc([N+](=O)[O-])s2)cc1 [GSK-3b Inhibitor VIII] | -53.9% | 19.6% | 27.8% | 24.4% | -62.1%
